Compounds with a hit are over-represented: about 9.9% of the library has one in this group of screens.
KB-3-1 tox: qHTS assay for MDR1-selective chemotherapeutics: Primary screen using the parental adenocarcinoma cell KB-3-1; KB-3-1 viability, CellTiter-Glo ATP luminescence, 72 h; AID 1347075, 2019; Potency, µM (titrated, usually from 46.1 µM), hits mostly cytotoxic; 400,000 tested, 1.4% active; note: potency is the fitted concentration of half-maximal effect; % is set by controls: 0 for no effect and ±100 for the full control effect; nearly all actives have a fitted effect of over 60% in size
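Parental KB-3-1 adenocarcinoma cells in phenol-red-free DMEM with 10% FBS were pin-treated with compounds at several concentrations, incubated 72 h at 37 °C, and viability read by CellTiter-Glo luminescence; concentration-effect curves were fitted after normalization.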
IL1B secr inh: qHTS for Inhibitors of Inflammasome Signaling: IL-1-beta AlphaLISA Primary Screen. THP-1 LPS/ATP IL-1B secretion, AlphaLISA, 16 h; stronger effect = lower value. activity change, % at 57.5 µM. 360,000 tested, 4.7% active. AID 743279, 2014; in the data active = activity change below about -50%; inconclusive = mostly about -30% to -49%; note: % is set by controls: 0 for no effect and ±100 for the full control effect
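THP-1 cells pretreated 1 hr with compounds (up to 57.5 uM final), then stimulated with LPS (250 ng/mL final) plus ATP (1.25 mM final); secreted IL-1B measured by AlphaLISA after 16 hr, decreased signal indicating inhibition.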
MCF10A rerep: A quantitative high throughput screen for small molecules that induce DNA re-replication in MCF 10a normal breast cells; AID 624296, 2012; MCF 10A DNA re-replication, Hoechst nuclear intensity, 48 h; Potency, µM (top dose mostly 46.1 µM), inactives show top-dose activity, positive = re-replication, usual class: activators; 350,000 tested, 2.9% active; note: potency is the fitted concentration of half-maximal effect; % of control where 0% means no effect; nearly all actives have a fitted effect of over 50% in size
KB-V1 MDR tox: qHTS assay for MDR1-selective chemotherapeutics: Primary screen using the drug-selected MDR subline cells KB-V1; KB-V1 MDR cells viability, CellTiter-Glo, 72 h; Potency, µM (highest dose often 46.1 µM), hits mostly cytotoxic; 400,000 tested, 3.4% active; AID 1347076, 2019; note: potency is the fitted concentration of half-maximal effect; % is set by controls: 0 for no effect and ±100 for the full control effect; nearly all actives have a fitted effect of over 60% in size
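In this primary screen, KB-V1 cells overexpressing P-gp are incubated with library compounds (lowest to highest concentration) for 72 h at 37 degrees C before a luminescent ATP viability read.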
SW480 rerep: A quantitative high throughput screen for small molecules that induce DNA re-replication in SW480 colon adenocarcinoma cells | SW480 DNA re-replication, Hoechst DNA content imaging, 48 h | Potency, µM (series often up to 46.1 µM), inactives show top-dose re-replication activation, hits mostly activators | 340,000 tested, 1.8% active | AID 624297, 2012; note: potency is the fitted concentration of half-maximal effect; % of control where 0% means no effect; nearly all actives have a fitted effect of over 55% in size
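Treated cells incubate 48 hr (37 C, 5% CO2), are stained 40 min with Hoechst, and nuclear fluorescence is enumerated; a rise in nuclei with high DNA signal marks re-replication.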
An asterisk follows results filed as active; i = inactive; ? = inconclusive; . = no result shown. Unless noted, calls come from the whole dose curve; as a rule, active = well fitted curve in the direction sought with a large enough effect; inconclusive = small, poorly fitted or top-dose-only effect, or another doubt; inactive = no such curve, though single readings can be large; an effect the other way counts as inactive or inconclusive.

SMILES | KB-3-1 tox | IL1B secr inh | MCF10A rerep | KB-V1 MDR tox | SW480 rerep
CCn1cc(C(=O)NCCc2ccc(Cl)cc2)c(=O)c2cc(S(=O)(=O)N3CCOCC3)ccc21 | ? | . | . | i | .
COc1ccccc1NC(=O)CSc1nnc(-c2ccc(C)cc2)o1 | ? | 6 | 5% | i | -1%
O=C(Nc1cccc(Br)c1)c1ccc(CN2CCc3ccccc3C2)cc1 | ? | 0 | 26µM* | ? | 18µM*
CN(C)c1ccc(/C=C/c2c[n+](C)cc3ccccc23)cc1 | 0.46µM* | . | . | i | .
FC(F)Sc1ccc(N=C2NN=C(c3ccc4c(c3)OCCO4)CS2)cc1 | ? | -2 | ? | ? | 12µM*
COc1cccc2cc(-c3cc(=O)oc4cc(C)c(OCC(C)=O)cc34)oc12 | ? | 39 | 20% | i | 6.5µM*
CC(C)CCNC(=O)c1ccc2c(c1)ncn2C1CCCC1 | i | -62* | 10% | i | 8%
CN(C)S(=O)(=O)c1cccc(C(=O)Nc2ccccc2C(=O)NC2CC2)c1 | i | 27 | -3% | i | -8%
COC(=O)C1CN(Cc2ccccc2)C(=O)C1=O (stereo not drawn) | i | 16 | -5% | i | -2%
Cc1noc2ncnc(Oc3ccc4ccccc4c3)c12 | i | ? | 0% | ? | -2%
CCc1ccc2[nH]c(=O)c(CN(Cc3ccccc3OC)C(=O)Nc3ccccc3OC)cc2c1 | ? | -60* | ? | i | 7%
CCCCn1nc(C(=O)NNC(=O)c2ccncc2)c2ccccc2c1=O | i | i | 0% | ? | -2%
OCc1ccccc1SSc1ccccc1CO | ? | -99* | 18µM* | ? | ?
CC(C)(C)n1nnnc1CN1CCN(C(c2ccccc2)c2ccccc2)CC1 | i | -55* | 3% | ? | -3%
CCc1ccc(-c2nc(CN3CCCC(C(=O)NCc4ccc(C)cc4)C3)c(C)o2)cc1 (stereo not drawn) | i | . | . | i | .
CCC(=O)N(CCC(Cc1ccccc1)c1ccco1)Cc1ccco1 (stereo not drawn) | i | -29 | 1% | ? | 0%
Cc1ccc(-c2noc(CCC(=O)NC3CC3)n2)cc1 | i | 23 | -8% | i | 3%
CCc1ccc2[nH]c(=O)c(CN(CC3CCCO3)C(=S)NCc3ccco3)cc2c1 (stereo not drawn) | i | ? | ? | i | 7%
Cc1ccc(O)c(-c2cc(-c3ccc(F)cc3)no2)c1 | i | 37 | 23% | i | -14%
COC(=O)[C@H](Cc1ccccc1)NC(=O)N1CCN(c2ccc(F)cc2)CC1 | i | 0 | ? | ? | 4%
CN1CCN(c2ccc(Nc3ccnc4cc(Cl)ccc34)cc2)CC1 | ? | -90* | -4% | ? | ?
O=C(/C=C/c1cccnc1)c1ccc([N+](=O)[O-])cc1 | i | -21 | ? | i | ?
COC(=O)c1cc(NC(=O)Cn2ncc3c2-c2ccccc2OC3)cc(C(=O)OC)c1 | i | . | . | i | .
O=C(Cc1n[nH]c(=O)c2ccccc12)OCC(=O)c1ccc(OC(F)F)cc1OC(F)F | i | 5 | ? | i | -14%
Cc1ccc(S(=O)(=O)N(CC(=O)Nc2cccnc2)c2cccc([N+](=O)[O-])c2)cc1 | . | -8 | 23µM* | . | ?
CCN(CC)S(=O)(=O)c1ccc(C(=O)NC(=S)N2CCCCC2C)cc1 (stereo not drawn) | i | -5 | . | i | .
OCC(O)/C=N/Nc1nc(N2CCCCC2)nc(N2CCCCC2)n1 (stereo not drawn) | i | -4 | 24% | i | -1%
CCC(C(=O)N1CCCC1)n1nc(C)c2c(C)n(-c3ccccc3)nc2c1=O (stereo not drawn) | i | 0 | 0% | i | 21µM*
